{"source": "PubChem BioAssay (NCI)", "note": "About 83,000 compounds went through this panel and 20% of them were active in at least one assay; those are over-represented in the sample as a whole.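 Plates (96-well) were seeded with cells, treated with compound at one concentration, and incubated for 48 hours before percent growth was determined.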 Unmarked numbers belong to inactive results. The source made the active and inactive calls. Rule for the calls: active = growth percent below 10; inactive = the rest."}
{"tested_on": "HL-60(TB) leukemia", "experiment": "NCI-60 one-dose screen, 48 h (100 = growth as untreated, 0 = no growth, -100 = all killed)", "conditions": "10 µM unless noted"}
{"smiles": "Oc1ccccc1-c1nnc(SCc2ccc(O)c3ncccc23)n1-c1ccccc1", "growth": "4.52% (active)"}
{"smiles": "COc1cccc(O)c1/C=C(/C)c1ccc2c(OC)cccc2[o+]1", "growth": "120%"}
{"smiles": "COc1ccc(OC)c(NC(=O)CCCCCCNC(=O)C(O)(O)C(F)(F)F)c1", "growth": "10.6%"}
{"smiles": "CC(=O)C1=NN(c2ccc(Cl)cc2)C(=O)CN1C", "growth": "105%"}
{"smiles": "CC(=C(c1ccc(OCCN(C)C)cc1)c1ccc(OCCN(C)C)cc1)c1ccc(Cl)cc1", "growth": "-53.5% (active)"}
{"smiles": "CS(=O)(=O)c1nccc(-c2c(-c3ccc(F)c(OCc4ccccc4)c3)nc3sccn23)n1", "growth": "5.59% (active)"}
{"smiles": "O=C(/C=C/c1cccc(F)c1)c1cccc(OCCCCOc2cccc(C(=O)/C=C/c3cccc(F)c3)c2)c1", "growth": "101%"}
{"smiles": "CC[C@]12C=CCN3CC[C@@]4(c5cc(NC(=O)COc6cc(O)c7c(=O)cc(-c8ccccc8)oc7c6)c(OC)cc5N(C)[C@H]4[C@@](O)(C(=O)OC)[C@@H]1OC(C)=O)[C@@H]32", "growth": "-44.9% (active)"}
{"smiles": "CC(C)(O)c1cncc(-c2ccc3ncnc(N4CCc5cc(F)c(Cl)cc54)c3c2)c1", "growth": "1.38% (active)"}
{"smiles": "NC(=O)c1c(NC(=O)c2cccc(C(F)(F)F)c2F)sc2c1CCC(=O)C2", "growth": "15%"}
{"smiles": "Cc1cc2nc(C(Cl)Cl)nc(-c3ccc(S(=O)(=O)N(C)C)cc3)n2n1", "growth": "0.868% (active)"}
{"smiles": "CC(=O)OCCCCN1C=C/C(=C\\C(=O)n2ccc3ccccc32)c2ccccc21", "growth": "98.6%"}
{"smiles": "CSc1ccc(C(=NNS(=O)(=O)c2ccc(C)cc2)c2ccc(Cl)cc2)cc1", "growth": "97.1%"}
{"smiles": "O=C1[C@H]2Cc3c([nH]c4ccccc34)[C@H](c3ccc(Br)cc3)N2C(=O)CN1C1CCN(CC2CCCCC2)CC1", "growth": "56.9%"}
{"smiles": "CC1COc2c(N3CCN(C)CC3)c(F)cc3c(=O)c(C(=O)N/N=C/c4cc[nH]c4)cn1c23", "note": "(stereo not given)", "growth": "20.3%"}
{"smiles": "Cc1cccc(/C=C/c2nn3c(-c4ccco4)nnc3s2)c1", "growth": "86.2%"}
{"smiles": "CCN(CC)c1ccc2c(c1)Oc1nc(N)c(C#N)c(N)c1C2Sc1ccc(F)cc1", "note": "(stereo not given)", "growth": "-18.4% (active)"}
{"smiles": "CCOC(=O)c1c(Nc2ccccc2)nn2c(N)c(C#N)c(-c3ccc(OC)cc3)nc12", "growth": "112%"}
{"smiles": "Cc1ccc2c(n1)C(=O)C(Cl)=C(Nc1ccccc1C(=O)OC(C)(C)C)C2=O", "growth": "-32.7% (active)"}
{"smiles": "Oc1ccc(CSc2nnc(-c3ccccc3)n2-c2ccccc2)c2cccnc12", "growth": "7.9% (active)"}
{"smiles": "Oc1ccc(CSc2nnc(-c3ccncc3)o2)c2cccnc12", "growth": "8.26% (active)"}
{"smiles": "NC(=S)N/N=C(/C=C/c1cn(-c2ccccc2)nc1-c1ccc(Cl)cc1)c1cc2ccccc2oc1=O", "growth": "43.9%"}
{"smiles": "Cc1ccc(NC(=O)N[C@@H](Cc2cc(F)cc(F)c2)C(=O)NC2C(=O)N3CCC[C@H]3C(=O)N3CCCC[C@H]3C(=O)N[C@@H](C)C(=O)N3C[C@H](C)C[C@H]3C(=O)O[C@H]2C)c(F)c1", "note": "(stereo not given in full)", "growth": "13.4%"}
{"smiles": "CN1C(=O)N(C)C2Nn3c(s/c(=C\\c4ccccn4)c3=O)=NC21", "note": "(stereo not given)", "growth": "110%"}
{"smiles": "Cn1c(SC(C(=O)Nc2ccc(F)cc2)c2ccccc2)nc2ccccc2c1=O", "note": "(stereo not given)", "growth": "103%"}
{"smiles": "COc1ccccc1-n1cc(C#N)c(N)c1C(=O)c1ccc(C)cc1", "growth": "56.7%"}
{"smiles": "CCC(=O)Nc1cc(Nc2cc(NC3CC3)n3ncc(C#N)c3n2)ccc1C", "growth": "5.84% (active)"}
{"smiles": "CCN1C(=O)N(CC)C2C1NN=C1SC(c3ccccc3)=CC(=O)N12", "note": "(stereo not given)", "growth": "-2.48% (active)"}
{"smiles": "Fc1ccc(-c2cc3nc(C(Cl)Cl)nc(-c4ccccc4)n3n2)cc1", "growth": "-17.3% (active)"}
{"smiles": "CCCCSC1=C(Cl)CN(c2ccc(Cl)cc2)C1=O", "growth": "85.4%"}
{"smiles": "COC[C@]12CC[C@@H](C)[C@H](C)[C@H]1C1=CC[C@@H]3[C@@]4(C)CCCNC(C)(C)[C@@H]4CC[C@@]3(C)[C@]1(C)CC2", "growth": "-47.1% (active)"}
{"smiles": "O=S(=O)(Nc1ccc(C2CC2)cc1)c1ccc(-c2cnc(C3CC3)o2)cc1", "growth": "38.9%"}
{"smiles": "Nc1c(C(=O)Nc2ccc(Cl)cc2)sc2nc(-c3cnccn3)cc(-c3cccs3)c12", "growth": "58.3%"}
{"smiles": "C[C@@H]1C[C@H]2C(=O)OCC(NC(=O)[C@H](Cc3cc(F)cc(F)c3)NC(=O)Nc3ccc(Cl)cc3F)C(=O)N3CCC[C@H]3C(=O)N3CCCC[C@H]3C(=O)N[C@@H](C)C(=O)N2C1", "note": "(stereo not given in full)", "growth": "6.2% (active)"}
{"smiles": "C=CCOc1cccc(/C=C2\\SC(=S)N(C3CC(=O)N(c4ccc(Br)cc4)C3=O)C2=O)c1", "note": "(stereo not given)", "growth": "108%"}
{"smiles": "CC(=O)N(C)C1CCc2c(sc(NC(=O)c3ccc(C(C)(C)C)cc3)c2C(N)=O)C1", "note": "(stereo not given)", "growth": "40.4%"}
{"smiles": "C#C[C@]1(O)CC[C@H]2[C@@H]3CC=C4c5sc(N(C)c6ccccc6)nc5CC[C@]4(C)[C@H]3CC[C@@]21C", "growth": "61.8%"}
{"smiles": "NC(=S)n1c(=O)n(-c2cccc(C(F)(F)F)c2)c(=O)c2cc(-c3ccc(F)cc3F)ccc21", "growth": "-46.8% (active)"}
{"smiles": "CCc1cc2c(cc1Cl)nc1c(=O)[nH]c(=O)nc-1n2CCOCC(C)C", "growth": "51.2%"}
{"smiles": "N/C(=N\\C(N)=N\\c1nc2ccccc2s1)c1ccc(Cl)cc1", "growth": "90.3%"}
